Assay outcomes: PubChem BioAssay, National Center for Advancing Translational Sciences (NCATS)
FEN1 inhibitor: inhibitors of human flap endonuclease 1; Recombinant FEN1 flap cleavage, fluorescence, 15 min; hit rate 0.35% among 390,000; Potency, µM (top dose mostly 114 µM), without a hit: top-dose activity change, negative = inhibition, most hits filed as inhibitors; note: % is set by controls: 0 for no effect and ±100 for the full control effect; nearly all actives have a fitted effect of over 65% in size
Target sequence (P39748 whole entry, looked up): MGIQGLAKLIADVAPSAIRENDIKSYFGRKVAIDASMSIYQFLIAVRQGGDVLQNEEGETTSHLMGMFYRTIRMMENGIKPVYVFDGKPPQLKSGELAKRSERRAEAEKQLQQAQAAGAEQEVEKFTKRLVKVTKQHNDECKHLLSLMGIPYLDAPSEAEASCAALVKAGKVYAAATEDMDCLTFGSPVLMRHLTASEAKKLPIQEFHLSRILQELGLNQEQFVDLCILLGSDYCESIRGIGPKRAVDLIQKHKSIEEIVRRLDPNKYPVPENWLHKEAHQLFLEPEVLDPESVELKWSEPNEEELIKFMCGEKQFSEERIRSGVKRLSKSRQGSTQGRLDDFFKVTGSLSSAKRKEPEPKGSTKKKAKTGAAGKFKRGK
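Compounds are tested as a concentration series against 10 nM FEN1; after a 15 min room-temperature preincubation, 50 nM substrate starts cleavage, with plate reads at 0 and 15 min. Normalized responses are fitted by a Hill equation.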
Pol kappa inh: blocks human DNA polymerase kappa activity | purified Pol kappa, fluorescent DNA synthesis assay, 10 min | Potency, µM (top dose mostly 107 µM), inactives show at the highest dose activity, negative = inhibition, actives largely listed as inhibitors | hit rate 0.53% among 400,000 | Q9UBT6; note: % is set by controls: 0 for no effect and ±100 for the full control effect
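10 nM Pol kappa was preincubated with compounds for 15 min at room temperature. Reaction started with 50 nM (final) substrate. Fluorescence read kinetically at 0 and 10 min.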
WRN inhibitor: inhibitors of human WRN helicase. Q14191. WRN helicase unwinding, fluorescent forked duplex, kinetic. Potency, µM (series often up to 114 µM), inactives show at the highest dose activity change, negative = inhibition, usual class: inhibitors. hit rate 0.46% among 360,000. AID 651768; note: % is set by controls: 0 for no effect and ±100 for the full control effect; nearly all actives have a fitted effect of over 55% in size
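WRN at 20 nM final was preincubated with compound for 15 min at room temperature; reaction started with 100 nM forked duplex oligonucleotide carrying fluorophore and quencher plus 2 mM ATP (final). Unwinding followed kinetically by red fluorescence (ex 525/em 598 nm).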
POLB inh: inhibitors of human DNA polymerase beta | Pol beta primer extension/strand displacement, fluorescence kinetic | Potency, µM (titrated, usually from 114 µM), without a hit: at the highest dose activity change, negative = inhibition, usual class: inhibitors | P06746 | AID 485314 | hit rate 1.3% among 340,000; note: % is set by controls: 0 for no effect and ±100 for the full control effect
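Kinetic readout of DNA synthesis with strand displacement by Pol beta. Compound and 10 nM enzyme sit 15 min at room temperature; 50 nM substrate starts the reaction, read immediately and at 10 min.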
POLH inh: DNA polymerase eta (human) inhibition; Q9Y253; recombinant Pol eta, fluorescent DNA replication assay; Potency, µM (doses to about 114 µM), for inactives: at the top dose activity change, negative = inhibition, usual class: inhibitors; hit rate 1.2% among 390,000; note: % is set by controls: 0 for no effect and ±100 for the full control effect
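Pol eta (10 nM) was preincubated with compounds for 15 min at room temperature, after which fluorescent replication substrate (50 nM final) was added to start the reaction. Fluorescence was read kinetically at 0 and 10 min.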
Pol iota inh: DNA polymerase iota (human) inhibition. hit rate 1% among 390,000. Q9UNA4. AID 588590. Potency, µM (highest dose often 115 µM), without a hit: top-dose activity, negative = inhibition, actives largely listed as inhibitors. Pol iota fluorescent replication assay, 10 min
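Fluorescent replication assay read twice, at 0 min and 10 min after adding 50 nM (final) substrate. Enzyme (10 nM) and compounds were first incubated 15 min at room temperature; enzyme-free buffer wells were negative controls.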
Numbers without * were called inactive; u = inconclusive; x = not tested or not shown; ! = not active in a repeat; [ ] = another dose, or the depositor's remark. In the library only some 2.4% were active in any assay of this set; here they are far more common. Calls come from the whole dose curve; as a rule, active = well fitted curve in the direction sought with a large enough effect; inconclusive = small, poorly fitted or top-dose-only effect, or another doubt; inactive = no such curve, though single readings can be large; an effect the other way counts as inactive or inconclusive. Potency is the fitted concentration of half-maximal effect.

SMILES	FEN1 inhibitor	Pol kappa inh	WRN inhibitor	POLB inh	POLH inh	Pol iota inh
O=C(/C=C/c1ccco1)OCc1nnc(-c2ccc(Cl)cc2)o1	-6.3%	-22.4%	-18.4%	35.5µM*	-12.4%	u
COCCn1c(=O)c(-c2cn(C)c3ccccc23)nc2cnc(Oc3ccc(OC)cc3)nc21	x	-1.4%[60.1 µM]	x	x	x	x
COc1ccc([C@]23Cc4cc(C#N)ccc4C(O2)C2=C(CC4(CCCCC4)OC2=O)O3)cc1	x	x	x	-24.6%[22.9 µM]	x	x
COc1ccc(C(CC(=O)N2CCCC(C)C2)c2c(OC)cc(OC)c3c(-c4ccccc4)cc(=O)oc23)cc1 (stereo unspecified)	2.5%	79.4µM*	u	35.5µM*	25.1µM*	50.1µM*
C#CCCc1cocc1/C=[N+](\[O-])c1ccc(C(=O)OCC)cc1	-20.2%	u	-9.0%	x	2.7%	35.5µM*
CC(C)CC(C(=O)Nc1oc(-c2ccco2)c(-c2ccco2)c1C#N)N1C(=O)c2ccccc2C1=O (stereo unspecified)	-0.5%	u	u	31.6µM*	20µM*	u
Cc1ccc(NC2=CC(=O)C(=O)c3ccccc32)cc1	-8.1%	-6.9%	-7.3%[57.1 µM]	u	79.4µM*	11.2µM*
COc1[nH]c(/N=C/c2ccccc2)c(C#N)c1C#N	50.1µM*!	u	-34.1%	89.1µM*	-6.8%	79.4µM*
O=c1cc(-c2ccc(O)c(O)c2)oc2cc(O[C@@H]3O[C@H](CO)[C@@H](O)[C@H](O)[C@H]3O)cc(O)c12	u	2.51µM*	u	x	8.91µM*	6.31µM*
Cn1cc(Br)c(C(=O)Nc2sc3c(c2C#N)CCC3)n1	-0.6%	-9.0%	-23.3%	0.9%	-9.0%	106.8%
CC(C)CCCC(C)CCCC(C)CCCC(C)C(=O)O (stereo unspecified)	x	29.9µM*	x	x	x	x
CCCCCC(=O)Nc1cccc(C2=NOC3(C2)C[C@H](C(N)=O)N(C(=O)CC#N)C3)c1 (stereo partly specified)	x	x	x	39.8µM*	x	x
CCOc1ccccc1NC(=O)Nc1cc(C(=O)NCc2ccc(C)cc2)ccc1N1CCCC1	4.7%	2.5%[60.1 µM]	x	-1.0%	-16.0%	24.5%
O=C(Nc1nc(-c2cccs2)cs1)c1ccc([N+](=O)[O-])o1	5.0%	-13.1%	-12.5%[11.6 µM]	x	79.4µM*	u
COc1ccccc1C(=O)Oc1c(Sc2ccccc2)c(C)nn1C(C)(C)C	-7.9%	-9.7%	x	-3.0%	u	10.7%
O=C(O)CSc1nc2sc3c(c2c(=O)n1Cc1ccccc1)CCCCC3	-6.3%	-5.5%	-3.2%	-0.1%	-11.9%	37.0%
COCCN(C(=O)COC(=O)/C=C/c1ccco1)c1c(N)n(Cc2ccccc2)c(=O)[nH]c1=O	-2.7%	-31.9%	1.4%[11.6 µM]	28.2µM*	u	u
CCN(CC)/[N+]([O-])=N/Oc1ccc([N+](=O)[O-])cc1[N+](=O)[O-]	-18.9%	-9.6%	x	x	x	-26.2%
CC1OC(OCC2OC(Oc3c(-c4ccc(O)c(O)c4)oc4cc(O)cc(O)c4c3=O)C(O)C(O)C2O)C(O)C(O)C1O (stereo unspecified)	x	6.31µM*	x	x	x	x
COc1ccc(N2CCN(C(=O)c3ccc(-c4nc(COc5ccccc5)c(C)o4)cc3)CC2)cc1	-10.3%	-8.9%	x	19.3%	-0.8%	-17.0%
COc1cc(/C=C2\SC(=O)N(c3ccccc3Cl)C2=O)cc([N+](=O)[O-])c1O	u	-11.6%	-15.6%[11.6 µM]	89.1µM*	56.2µM*	u
CN1C(=O)C(C)(C)c2cc(S(=O)(=O)N3CCN(c4cccc(Cl)c4)CC3)ccc21	-10.9%	-35.8%	-20.7%	14.1µM*	0.4%	u
O=C(COc1ccccc1Cl)N(Cc1cccc(F)c1)C1CCS(=O)(=O)C1 (stereo unspecified)	-5.5%	-2.6%	x	-3.1%	-11.3%	-4.0%
O=C1Oc2ccccc2C(=O)C1C(CC(O)c1ccc(-c2ccc(Br)cc2)cc1)c1ccccc1 (stereo unspecified)	x	-1.7%[19.4 µM]	x	x	x	x
CC[C@H]1OC(=O)[C@H](C)C(=O)[C@H](C)[C@@H](OC2O[C@H](C)C[C@H](N(C)C)[C@@H]2O)[C@@](C)(OC)C[C@@H](C)C(=O)[C@@H](C)C2N(CCCCn3cnc(-c4cccnc4)c3)C(=O)O[C@@]21C (stereo partly specified)	x	0.6%[19.4 µM]	x	x	x	x
SMILES	FEN1 inhibitor	Pol kappa inh	WRN inhibitor	POLB inh	POLH inh	Pol iota inh
CNS(=O)(=O)c1cccc(C(=O)OCC(=O)c2ccc[nH]2)c1	10.2%	-42.1%	-33.3%	x	44.7µM*	39.8µM*
O=C(Nc1cc(S(=O)(=O)N2CCOCC2)ccc1O)c1ccc(S(=O)(=O)N2CCCCC2)cc1	16.0%	1.1%	4.1%	x	-8.7%	4.5%
Cc1cccc(C)c1OCC(=O)N/N=C/c1cc2c(cc1[N+](=O)[O-])OCO2	-0.9%	-9.9%	-9.9%	-0.6%	3.8%	0.0%
O=c1c(O)c(-c2ccc(O)cc2)oc2cc(O)cc(O)c12	u	-30.1%	-15.7%	x	25.1µM*	79.4µM*
O=C(/C=C/c1ccc(Cl)cc1Cl)c1ccc[nH]1	7.8%	6.1%	4.2%	13.9%	-12.6%	17.2%
CCC1(O)CC2CN(CCc3c([nH]c4ccccc34)[C@@](C(=O)OC)(c3cc4c(cc3OC)N(C)C3[C@]45CCN4CC=C[C@@](CC)([C@@H](OC(C)=O)[C@]3(O)C(=O)OC)[C@H]45)C2)C1 (stereo partly specified)	x	u	x	11.1%[57.1 µM]	-5.9%[57.1 µM]	-3.1%[58.9 µM]
COc1cc(/C=N\Nc2nncn2N)ccc1OC(C)=O	-12.8%	-27.0%	0.4%[11.6 µM]	16.9%	-10.3%	7.08µM*
C#CCOCCOCCOCCNc1nc(N2CCN(C(=O)[C@H](Cc3ccc(O)cc3)n3cc([C@@H](N)C(C)CC)nn3)CC2)nc(N2CCN(C(=O)[C@H](Cc3cc4ccccc4[nH]3)n3cc([C@@H](N)Cc4ccc(O)cc4)nn3)CC2)n1 (stereo partly specified)	x	x	x	-9.8%	x	x
COc1ccc(CCN(C(=O)/C=C/C(=O)O)C2CC(=O)N(c3ccccc3)C2=O)cc1 (stereo unspecified)	5.7%	-7.0%	-2.2%	-16.3%	6.5%	20.2%
COc1ccc(/C(C)=N/NC(=O)CNC(=O)/C=C\c2ccco2)cc1	0.5%	0.7%[60.1 µM]	-8.3%[11.6 µM]	25.1µM*	-0.3%	50.1µM*
CC1=NNC(=O)C1Oc1ccccc1 (stereo unspecified)	1.1%	-9.2%	2.1%	-1.7%	-7.6%	25.1µM*
CC(=O)c1ccc(NC(=O)c2ccc3snnc3c2)cc1	-9.0%	-14.0%	-17.0%	25.1µM*	u	u
Cc1ccc(CSC2=NS(=O)(=O)c3ccccc32)cc1	-18.2%	-12.2%	x	x	x	u
